From PubChem BioAssay
Active and inactive are the calls of the source.

Tests used:
[1] = test system: PRMT1 (protein arginine N-methyltransferase 1); assay: PRMT1 binders on small-molecule microarrays, primary screen, biochemical, small-molecule microarray, 635 nm fluorescence (AID 1088); details: small-molecule microarray binding, higher = more signal;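 note: binding of Prmt1 protein to compounds spotted on small-molecule microarray slides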
[2] = yeast growth modulation, basal conditions, primary screen, YJM789 clinical isolate, OD600, 24 h (AID 1089);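 note: growth of clinical yeast isolate S. cerevisiae YJM 789 seeded 1000 cells per well; test concentration not given here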; details: S. cerevisiae YJM789 growth, higher = more signal, called active from +8 up or from −8 down
[3] = fission yeast growth modulation, primary screen, strain 972, OD600, 24 h, no modulator (AID 1090);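 note: basal condition with compound alone and no growth modifier present; test concentration not given here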; details: S. pombe 972 growth, higher = more signal, called active from +8 up or from −8 down
[4] = S. cerevisiae growth modulation with rapamycin, primary screen, strain BY4716, OD600, 96 h (AID 1091); details: higher = more signal, called active from +8 up or from −8 down; note: test concentration not given here
[5] = molecular target: Torsin-1A-interacting protein 2 (Homo sapiens) (UniProt Q8NFQ8); assay: LULL1 binders on small-molecule microarray, primary screen, cell lysate, human LULL1 lysate, 635/667 nm fluorescence (AID 1092); details: hLULL1 lysate binding, 635 nm fluorescence, higher = more signal;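 note: probe is lysate of COS7 cells overexpressing human LULL1; score merges per-feature 667 nm fluorescence with signal-to-noise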
Chain of Torsin-1A-interacting protein 2 (Homo sapiens) (Q8NFQ8 whole entry, looked up): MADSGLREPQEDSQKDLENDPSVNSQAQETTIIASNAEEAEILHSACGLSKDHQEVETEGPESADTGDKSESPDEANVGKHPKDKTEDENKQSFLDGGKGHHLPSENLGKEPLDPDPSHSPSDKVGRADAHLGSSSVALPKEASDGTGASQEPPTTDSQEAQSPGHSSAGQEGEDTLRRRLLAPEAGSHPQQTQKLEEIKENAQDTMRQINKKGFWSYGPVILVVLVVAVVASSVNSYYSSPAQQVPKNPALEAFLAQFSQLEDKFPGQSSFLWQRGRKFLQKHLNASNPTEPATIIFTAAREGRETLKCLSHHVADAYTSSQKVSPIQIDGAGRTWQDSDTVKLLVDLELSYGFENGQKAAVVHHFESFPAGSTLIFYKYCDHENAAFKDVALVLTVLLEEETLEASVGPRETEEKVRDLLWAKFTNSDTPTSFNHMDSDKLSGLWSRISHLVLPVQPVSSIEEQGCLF

[6] = E. coli growth modulation, two-sided OD650, primary screen, E. coli filamentation project, strain DRC41, 24 h (AID 1093); details: OD650, 24 h, higher = more signal, called active from +8 up or from −8 down;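 note: MC1000 strain lacking acrAB efflux and sulA so SOS filamentation is blocked; test concentration not given here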
[7] = small-molecule microarray binders of probe aLefty2, primary screen, biochemical, biotinylated probe, 635/667 nm fluorescence (AID 1094); details: higher = more signal;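 note: score merges spot fluorescence near 667 nm with spot signal-to-noise ratio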
[8] = test system: Noggin (protein binding on small-molecule microarray); assay: Noggin binders on small-molecule microarray, primary screen, biochemical, 635/667 nm fluorescence (AID 1095); details: 635 nm fluorescence, higher = more signal;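 note: score merges 667 nm feature fluorescence with signal to noise over triplicate slides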
[9] = molecular target: Neurogenic locus notch homolog protein 3 (Homo sapiens) (UniProt Q9UM47); assay: NOTCH3 binders on small-molecule microarray, primary screen, biochemical, 635/667 nm fluorescence (AID 1096); details: NOTCH3 binding, 635 nm fluorescence, higher = more signal
Chain of Neurogenic locus notch homolog protein 3 (Homo sapiens) (Q9UM47 whole entry, looked up): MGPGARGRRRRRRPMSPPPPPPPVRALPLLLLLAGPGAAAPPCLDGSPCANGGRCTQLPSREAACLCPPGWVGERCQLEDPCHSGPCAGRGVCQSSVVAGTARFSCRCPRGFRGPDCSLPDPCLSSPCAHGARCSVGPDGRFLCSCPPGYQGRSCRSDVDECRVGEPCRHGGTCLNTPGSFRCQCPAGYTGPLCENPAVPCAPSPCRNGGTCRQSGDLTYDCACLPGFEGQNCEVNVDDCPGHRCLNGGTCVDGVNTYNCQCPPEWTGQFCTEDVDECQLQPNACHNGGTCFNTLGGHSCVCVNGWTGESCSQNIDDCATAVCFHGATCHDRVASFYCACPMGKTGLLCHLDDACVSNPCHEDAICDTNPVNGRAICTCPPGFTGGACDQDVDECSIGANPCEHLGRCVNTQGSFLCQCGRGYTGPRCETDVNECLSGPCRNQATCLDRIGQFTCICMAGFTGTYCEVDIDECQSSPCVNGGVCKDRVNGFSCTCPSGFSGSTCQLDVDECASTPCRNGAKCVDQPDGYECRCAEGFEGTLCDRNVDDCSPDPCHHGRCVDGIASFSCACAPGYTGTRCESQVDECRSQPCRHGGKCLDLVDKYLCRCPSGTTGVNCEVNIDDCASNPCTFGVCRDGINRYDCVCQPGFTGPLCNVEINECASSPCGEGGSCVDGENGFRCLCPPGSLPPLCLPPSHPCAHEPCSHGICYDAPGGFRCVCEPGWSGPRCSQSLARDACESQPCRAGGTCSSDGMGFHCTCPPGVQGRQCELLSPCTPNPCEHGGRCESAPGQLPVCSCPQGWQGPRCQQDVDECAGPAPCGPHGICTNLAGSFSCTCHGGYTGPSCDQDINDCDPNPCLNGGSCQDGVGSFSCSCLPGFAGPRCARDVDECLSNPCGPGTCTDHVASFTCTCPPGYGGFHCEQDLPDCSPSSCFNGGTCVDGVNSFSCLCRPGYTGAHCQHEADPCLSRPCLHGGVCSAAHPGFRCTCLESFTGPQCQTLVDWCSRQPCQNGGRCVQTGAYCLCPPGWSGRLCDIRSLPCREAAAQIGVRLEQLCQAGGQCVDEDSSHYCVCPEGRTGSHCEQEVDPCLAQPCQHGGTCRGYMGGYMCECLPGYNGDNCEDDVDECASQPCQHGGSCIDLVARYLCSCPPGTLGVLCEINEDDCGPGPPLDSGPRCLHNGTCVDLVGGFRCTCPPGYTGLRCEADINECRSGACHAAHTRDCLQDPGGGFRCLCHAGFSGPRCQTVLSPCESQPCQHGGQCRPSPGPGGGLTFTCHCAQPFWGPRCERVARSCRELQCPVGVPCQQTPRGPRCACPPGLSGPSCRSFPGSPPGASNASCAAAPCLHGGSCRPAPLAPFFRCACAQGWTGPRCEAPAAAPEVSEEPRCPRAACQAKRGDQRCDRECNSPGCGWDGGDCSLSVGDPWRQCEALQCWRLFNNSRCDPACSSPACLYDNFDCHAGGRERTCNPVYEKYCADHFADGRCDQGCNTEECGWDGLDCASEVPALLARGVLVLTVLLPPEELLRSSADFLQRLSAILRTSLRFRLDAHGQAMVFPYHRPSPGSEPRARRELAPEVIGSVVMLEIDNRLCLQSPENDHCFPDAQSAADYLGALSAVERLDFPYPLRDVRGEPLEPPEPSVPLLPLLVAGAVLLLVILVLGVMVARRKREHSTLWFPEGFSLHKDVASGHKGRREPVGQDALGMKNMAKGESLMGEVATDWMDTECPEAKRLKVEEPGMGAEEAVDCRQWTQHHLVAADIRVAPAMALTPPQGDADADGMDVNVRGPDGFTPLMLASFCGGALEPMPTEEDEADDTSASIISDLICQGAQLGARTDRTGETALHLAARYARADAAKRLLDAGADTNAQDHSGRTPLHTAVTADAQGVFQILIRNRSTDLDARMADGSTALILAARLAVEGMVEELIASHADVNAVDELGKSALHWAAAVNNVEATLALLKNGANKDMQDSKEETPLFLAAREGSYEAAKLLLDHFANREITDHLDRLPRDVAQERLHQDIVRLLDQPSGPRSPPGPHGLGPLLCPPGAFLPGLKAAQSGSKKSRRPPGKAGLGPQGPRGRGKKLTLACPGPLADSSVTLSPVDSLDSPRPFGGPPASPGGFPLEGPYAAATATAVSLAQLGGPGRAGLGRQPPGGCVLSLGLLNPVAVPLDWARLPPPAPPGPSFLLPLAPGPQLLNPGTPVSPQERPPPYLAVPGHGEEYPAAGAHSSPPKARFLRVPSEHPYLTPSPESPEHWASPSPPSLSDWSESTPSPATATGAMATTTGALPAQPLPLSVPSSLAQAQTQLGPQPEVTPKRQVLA

[10] = small-molecule microarray binders of probe aEGFR, primary screen, biochemical, biotinylated probe, 635/667 nm fluorescence (AID 1097); details: higher = more signal;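 note: probe is a biotinylated anti-EGFR antibody binding compounds printed on slides; score combines fluorescence near 667 nm and signal to noise of each spot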
[11] = test system: Plasmodium falciparum Sir2 (PF13_0152, Sir2A); assay: pfSir2 binders on small-molecule microarrays, primary screen, biochemical, small-molecule microarray, 635 nm fluorescence (AID 1098); details: small-molecule microarray binding, fluorescence 635 nm; higher = more signal;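 note: score merges spot fluorescence intensity with its signal-to-noise ratio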
[12] = small-molecule microarray binders of probe aDKK1, primary screen, biochemical, biotinylated probe, 635/667 nm fluorescence (AID 1099); details: higher = more signal;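 note: score merges 667nm spot fluorescence with signal to noise across triplicate slides; reference of the scale not given here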
[13] = small-molecule microarray binders of probe aCHRDL2, primary screen, biochemical, biotinylated probe, 635/667 nm fluorescence (AID 1100); details: higher = more signal
[14] = splicing luciferase reporter signal modulators, primary screen, spliceosome inhibition project, cell-based, HEK293, splice +/- reporter (AID 1101); details: luminescence, 24 h, higher = more signal, called active from +8 up or from −8 down;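 note: HEK293 cells carrying a splicing-competent luciferase reporter gene; test concentration not given here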
[15] = molecular target: Fibroblast growth factor 10 (Homo sapiens) (UniProt O15520); assay: FGF10 binders on small-molecule microarrays, primary screen, biochemical, small-molecule microarray, 635 nm fluorescence (AID 1102); details: FGF10 binding, fluorescence 635 nm, higher = more signal
Chain of Fibroblast growth factor 10 (Homo sapiens) (O15520 whole entry, looked up): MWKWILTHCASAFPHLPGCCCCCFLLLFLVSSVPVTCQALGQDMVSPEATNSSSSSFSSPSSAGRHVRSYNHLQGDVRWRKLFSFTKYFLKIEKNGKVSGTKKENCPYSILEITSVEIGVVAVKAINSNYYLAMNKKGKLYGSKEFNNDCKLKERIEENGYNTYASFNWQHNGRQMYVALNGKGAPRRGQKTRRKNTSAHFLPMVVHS

[16] = test system: glycogen synthase kinase-3 (GSK3A per assay name; protocol says GSK3B); assay: GSK3 binders on small-molecule microarrays, primary screen, biochemical, small-molecule microarray, 635 nm fluorescence, GSK3A (AID 1103); details: small-molecule microarray binding, fluorescence 635 nm; higher = more signal; note: the record names both GSK3A and GSK3B
[17] = molecular target: Epidermal growth factor receptor (Homo sapiens) (UniProt P00533); assay: EGFR binders on small-molecule microarrays, primary screen, biochemical, small-molecule microarray, 635 nm fluorescence (AID 1104); details: EGFR binding, higher = more signal;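 note: score merges 667 nm emission intensity with spot signal to noise over triplicate slides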
Chain of Epidermal growth factor receptor (Homo sapiens) (P00533 whole entry, looked up): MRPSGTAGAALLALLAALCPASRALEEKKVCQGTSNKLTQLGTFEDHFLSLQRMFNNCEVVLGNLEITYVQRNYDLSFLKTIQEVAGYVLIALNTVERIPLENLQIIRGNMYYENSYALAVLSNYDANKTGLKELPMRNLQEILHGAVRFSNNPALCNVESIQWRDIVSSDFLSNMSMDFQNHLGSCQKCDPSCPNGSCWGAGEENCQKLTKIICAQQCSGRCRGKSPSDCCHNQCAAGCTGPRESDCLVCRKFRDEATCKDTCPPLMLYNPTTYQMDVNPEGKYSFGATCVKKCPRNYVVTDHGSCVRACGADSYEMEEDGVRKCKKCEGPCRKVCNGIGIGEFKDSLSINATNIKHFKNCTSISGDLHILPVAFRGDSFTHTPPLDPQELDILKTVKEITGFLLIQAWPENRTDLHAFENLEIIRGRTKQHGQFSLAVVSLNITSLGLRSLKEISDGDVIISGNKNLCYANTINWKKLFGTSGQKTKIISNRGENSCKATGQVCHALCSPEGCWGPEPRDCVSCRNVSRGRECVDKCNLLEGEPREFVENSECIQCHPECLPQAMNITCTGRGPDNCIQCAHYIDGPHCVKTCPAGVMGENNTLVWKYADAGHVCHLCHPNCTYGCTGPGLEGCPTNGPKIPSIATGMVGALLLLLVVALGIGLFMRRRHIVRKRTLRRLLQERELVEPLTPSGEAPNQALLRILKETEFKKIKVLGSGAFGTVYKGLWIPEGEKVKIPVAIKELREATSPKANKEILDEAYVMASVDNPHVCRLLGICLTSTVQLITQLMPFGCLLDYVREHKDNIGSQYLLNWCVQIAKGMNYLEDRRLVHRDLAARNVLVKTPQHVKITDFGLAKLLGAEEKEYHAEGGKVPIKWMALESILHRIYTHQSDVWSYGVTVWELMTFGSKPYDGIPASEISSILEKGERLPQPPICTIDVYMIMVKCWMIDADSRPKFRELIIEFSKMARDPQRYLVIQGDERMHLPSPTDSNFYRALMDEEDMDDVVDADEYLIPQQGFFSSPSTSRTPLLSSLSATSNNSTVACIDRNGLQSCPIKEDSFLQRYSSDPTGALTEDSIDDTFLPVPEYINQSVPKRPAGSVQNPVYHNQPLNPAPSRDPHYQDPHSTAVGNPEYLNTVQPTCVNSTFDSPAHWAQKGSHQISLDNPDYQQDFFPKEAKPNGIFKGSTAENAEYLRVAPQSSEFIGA

[18] = molecular target: Follistatin-related protein 3 (Homo sapiens) (UniProt O95633); assay: FSTL3 binders on small-molecule microarrays, primary screen, biochemical, small-molecule microarray, 635 nm fluorescence (AID 1105); details: FSTL3 binding, higher = more signal;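 note: score merges emission near 667 nm and signal to noise per printed spot across three slides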
Chain of Follistatin-related protein 3 (Homo sapiens) (O95633 whole entry, looked up): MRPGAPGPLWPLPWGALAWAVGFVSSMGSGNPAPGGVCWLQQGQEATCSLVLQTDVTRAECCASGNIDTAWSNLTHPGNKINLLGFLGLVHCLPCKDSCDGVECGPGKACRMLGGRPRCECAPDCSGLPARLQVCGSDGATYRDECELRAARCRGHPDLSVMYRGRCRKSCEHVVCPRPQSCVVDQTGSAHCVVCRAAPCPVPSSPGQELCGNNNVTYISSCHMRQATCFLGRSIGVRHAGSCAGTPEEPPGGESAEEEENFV

[19] = molecular target: Dickkopf-related protein 1 (Homo sapiens) (UniProt O94907); assay: DKK1 binders on small-molecule microarrays, primary screen, biochemical, small-molecule microarray, 635 nm fluorescence scan (AID 1106); details: DKK1 binding, higher = more signal;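 note: score merges emission near 667 nm with signal to noise over three replicate slides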
Chain of Dickkopf-related protein 1 (Homo sapiens) (O94907 whole entry, looked up): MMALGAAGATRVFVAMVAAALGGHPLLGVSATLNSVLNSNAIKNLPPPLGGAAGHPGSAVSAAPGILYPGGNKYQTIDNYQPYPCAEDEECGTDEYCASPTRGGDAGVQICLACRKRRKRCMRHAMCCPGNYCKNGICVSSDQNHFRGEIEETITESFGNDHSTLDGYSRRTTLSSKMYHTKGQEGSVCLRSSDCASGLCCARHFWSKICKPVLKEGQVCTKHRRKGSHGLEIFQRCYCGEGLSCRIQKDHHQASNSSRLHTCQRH

[20] = test system: Inhibin beta A chain (activin A); assay: INHBA (activin A) binders on microarrays, primary screen, biochemical, small-molecule microarray, 635 nm fluorescence scan (AID 1107); details: small-molecule microarray binding, higher = more signal;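 note: mouse activin A protein probed at 4.33 µg/mL on printed slides; score merges bound-protein fluorescence near 667 nm with spot signal-to-noise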

In the case of `CCOC(=O)C[C@H]1[C@H](OC(=O)c2cc3ccccc3oc2=O)[C@@H](NC(=O)c2ccc(-c3ccccc3)cc2)c2cc(OCCCO)ccc2N1C(=O)c1ccccc1`, the composite z-score [1] is reported as 1.02, the z-score [2] is reported as 0.11 (inactive) and the z-score [3] is reported as -1.64 (inactive). The z-score [4] was 0.117 (inactive), the composite z-score [5] was 1.21 and the z-score [6] was 1.56 (inactive). For the same compound, the composite z-score [7] was -0.0367, the composite z-score [8] was 1.68 and the composite z-score [9] was 1.09. It also gave a composite z-score [10] of 0.0526, a composite z-score [11] of 1.17 and a composite z-score [12] of -0.24. The composite z-score [13] was -0.466, the z-score [14] was -1.38 (inactive) and the composite z-score [15] was 1.02. It also gave a composite z-score [16] of 1.04, a composite z-score [17] of 0.613 and a composite z-score [18] of 1.05. For the same compound, the composite z-score [19] was 1.22 and the composite z-score [20] was 0.479.

For `CC(C)C(=C=CC[C@H](O)c1cccc(OCCO)c1)C[C@H](O)c1cc(Cl)cc(Cl)c1O`, the composite z-score [1] was 1.03, the z-score [2] was 0.834 (inactive) and the z-score [3] was -1.06 (inactive). For the same compound, the z-score [4] was -0.129 (inactive), the composite z-score [5] was 2.37 and the z-score [6] was 0.236 (inactive). For the same compound, the composite z-score [7] was -0.114, the composite z-score [8] was 0.665 and the composite z-score [9] was 0.964. The composite z-score [10] was -0.0626, the composite z-score [11] was 0.507 and the composite z-score [12] was -0.217. The composite z-score [13] was 0.0419, the z-score [14] was -0.747 (inactive) and the composite z-score [15] was 1.43. It also gave a composite z-score [16] of 0.0728, a composite z-score [17] of -0.388 and a composite z-score [18] of 0.544. It also gave a composite z-score [19] of -0.0693 and a composite z-score [20] of 0.346.
